Experimental data from the supplement of paper PMC10849652.
The full data set covers some 8,800 targets. This sample favours those with a hit. About 0.5% of all pairs of compound and target were hits.

compound: C1COCCN1CCN2C3=CC=CC=C3N=C2NC(=O)C4=CC(=CC=C4)[N+](=O)[O-] [IRAK-1-4 Inhibitor I]; experiment: log2 fold change, soluble protein after heating vs DMSO (PISA); higher = thermal stabilisation; K562 lysate, 10 uM; active = over 0.2 and 3.5 SD of the protein, either way, in both replicates (recomputed)
Method in brief: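 Dounce homogenisation of K562 pellets in PBS pH 7.4 with 1 mM MgCl2 produced a crude extract, used at 1 mg/mL protein. Exposure to 10 μM compound lasted 30 min, and aliquots were then heated for 3 min across 48°C-58°C, pooled and brought to 0.5% NP-40 at 4°C. The supernatant after 21,000xg for 90 min was quantified by TMTpro 16plex LC-MS/MS with channel sums equalised. Duplicate values are given as log-two fold change in thermal stability relative to solvent controls.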

UniProt P23443, sequence (P23443 whole entry, looked up): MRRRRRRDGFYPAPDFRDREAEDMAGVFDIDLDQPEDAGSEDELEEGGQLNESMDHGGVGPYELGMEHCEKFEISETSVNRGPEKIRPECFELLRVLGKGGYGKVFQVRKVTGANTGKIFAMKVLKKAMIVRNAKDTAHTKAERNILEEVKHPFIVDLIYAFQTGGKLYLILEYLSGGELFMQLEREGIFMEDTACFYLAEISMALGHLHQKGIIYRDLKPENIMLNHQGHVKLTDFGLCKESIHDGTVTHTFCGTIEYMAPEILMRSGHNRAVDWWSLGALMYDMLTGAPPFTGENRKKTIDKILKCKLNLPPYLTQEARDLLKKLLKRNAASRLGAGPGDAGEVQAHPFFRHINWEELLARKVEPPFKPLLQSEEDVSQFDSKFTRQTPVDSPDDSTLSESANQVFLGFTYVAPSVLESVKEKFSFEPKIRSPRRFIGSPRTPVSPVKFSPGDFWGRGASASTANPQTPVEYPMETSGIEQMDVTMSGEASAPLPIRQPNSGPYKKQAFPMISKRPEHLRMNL
UniProt Q99574, sequence (Q99574 whole entry, looked up): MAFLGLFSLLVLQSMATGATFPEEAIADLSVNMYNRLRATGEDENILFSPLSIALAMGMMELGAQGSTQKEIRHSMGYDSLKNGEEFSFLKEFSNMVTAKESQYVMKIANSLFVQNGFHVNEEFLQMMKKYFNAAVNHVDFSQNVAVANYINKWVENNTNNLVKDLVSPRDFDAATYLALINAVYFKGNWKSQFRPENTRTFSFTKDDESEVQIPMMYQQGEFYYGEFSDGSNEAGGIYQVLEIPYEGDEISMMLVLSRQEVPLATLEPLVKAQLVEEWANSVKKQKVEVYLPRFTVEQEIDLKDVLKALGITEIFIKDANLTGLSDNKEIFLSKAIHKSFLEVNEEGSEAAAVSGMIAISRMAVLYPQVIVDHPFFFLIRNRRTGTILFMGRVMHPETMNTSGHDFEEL
UniProt P04049, sequence (P04049 whole entry, looked up): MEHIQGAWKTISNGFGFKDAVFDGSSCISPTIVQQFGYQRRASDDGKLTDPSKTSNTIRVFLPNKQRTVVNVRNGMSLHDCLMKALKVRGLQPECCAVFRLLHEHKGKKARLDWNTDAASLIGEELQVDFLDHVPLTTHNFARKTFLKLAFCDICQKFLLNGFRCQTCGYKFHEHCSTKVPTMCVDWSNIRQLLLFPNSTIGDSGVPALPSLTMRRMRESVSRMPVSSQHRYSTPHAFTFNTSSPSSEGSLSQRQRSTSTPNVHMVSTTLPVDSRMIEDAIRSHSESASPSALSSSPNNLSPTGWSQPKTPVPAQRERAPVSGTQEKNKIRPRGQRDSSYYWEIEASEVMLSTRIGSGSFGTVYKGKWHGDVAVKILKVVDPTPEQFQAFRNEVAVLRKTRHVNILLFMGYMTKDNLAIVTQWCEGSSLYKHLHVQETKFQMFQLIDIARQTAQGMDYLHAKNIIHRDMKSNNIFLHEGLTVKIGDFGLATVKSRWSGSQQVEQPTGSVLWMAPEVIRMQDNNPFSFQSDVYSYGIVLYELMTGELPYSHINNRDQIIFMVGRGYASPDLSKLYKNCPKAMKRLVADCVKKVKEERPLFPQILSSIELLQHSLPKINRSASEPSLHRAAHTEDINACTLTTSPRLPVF
UniProt P23921, sequence (P23921 whole entry, looked up): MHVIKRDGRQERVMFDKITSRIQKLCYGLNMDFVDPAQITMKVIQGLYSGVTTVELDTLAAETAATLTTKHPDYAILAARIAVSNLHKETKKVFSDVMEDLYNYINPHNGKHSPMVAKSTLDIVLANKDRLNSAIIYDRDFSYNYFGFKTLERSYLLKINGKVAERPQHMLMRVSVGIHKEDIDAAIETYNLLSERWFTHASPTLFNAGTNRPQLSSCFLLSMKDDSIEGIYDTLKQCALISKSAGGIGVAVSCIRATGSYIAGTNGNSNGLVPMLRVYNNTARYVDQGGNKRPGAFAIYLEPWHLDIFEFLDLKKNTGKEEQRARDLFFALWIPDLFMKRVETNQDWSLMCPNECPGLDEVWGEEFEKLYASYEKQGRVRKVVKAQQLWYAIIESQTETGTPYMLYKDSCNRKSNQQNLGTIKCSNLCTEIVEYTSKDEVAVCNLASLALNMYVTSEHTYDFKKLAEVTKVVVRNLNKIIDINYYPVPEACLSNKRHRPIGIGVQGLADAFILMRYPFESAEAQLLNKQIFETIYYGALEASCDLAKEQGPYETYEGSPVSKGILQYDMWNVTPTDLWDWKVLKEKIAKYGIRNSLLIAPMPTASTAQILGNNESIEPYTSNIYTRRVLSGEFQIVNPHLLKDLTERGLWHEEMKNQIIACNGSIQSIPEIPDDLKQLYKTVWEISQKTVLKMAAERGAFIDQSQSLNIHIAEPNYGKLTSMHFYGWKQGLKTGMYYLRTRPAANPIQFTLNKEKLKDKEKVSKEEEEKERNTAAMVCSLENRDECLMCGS
UniProt Q9Y3Z3, sequence (Q9Y3Z3 whole entry, looked up): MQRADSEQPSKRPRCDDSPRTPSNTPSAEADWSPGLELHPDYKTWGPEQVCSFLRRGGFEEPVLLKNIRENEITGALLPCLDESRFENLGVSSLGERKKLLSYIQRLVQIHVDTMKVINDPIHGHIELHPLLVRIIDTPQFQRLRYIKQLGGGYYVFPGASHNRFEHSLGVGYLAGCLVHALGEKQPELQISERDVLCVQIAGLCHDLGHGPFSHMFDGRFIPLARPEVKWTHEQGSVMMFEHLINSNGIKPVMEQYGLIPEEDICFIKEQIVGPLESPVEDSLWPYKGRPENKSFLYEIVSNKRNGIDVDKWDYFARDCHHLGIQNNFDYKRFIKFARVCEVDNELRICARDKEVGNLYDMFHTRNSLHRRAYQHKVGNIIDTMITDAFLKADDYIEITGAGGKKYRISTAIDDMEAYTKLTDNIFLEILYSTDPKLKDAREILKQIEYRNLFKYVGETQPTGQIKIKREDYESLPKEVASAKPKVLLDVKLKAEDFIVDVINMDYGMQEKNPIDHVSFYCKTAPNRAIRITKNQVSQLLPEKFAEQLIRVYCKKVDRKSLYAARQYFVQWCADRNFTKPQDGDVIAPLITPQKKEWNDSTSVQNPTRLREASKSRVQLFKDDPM
UniProt Q9HBH5, sequence (Q9HBH5 whole entry, looked up): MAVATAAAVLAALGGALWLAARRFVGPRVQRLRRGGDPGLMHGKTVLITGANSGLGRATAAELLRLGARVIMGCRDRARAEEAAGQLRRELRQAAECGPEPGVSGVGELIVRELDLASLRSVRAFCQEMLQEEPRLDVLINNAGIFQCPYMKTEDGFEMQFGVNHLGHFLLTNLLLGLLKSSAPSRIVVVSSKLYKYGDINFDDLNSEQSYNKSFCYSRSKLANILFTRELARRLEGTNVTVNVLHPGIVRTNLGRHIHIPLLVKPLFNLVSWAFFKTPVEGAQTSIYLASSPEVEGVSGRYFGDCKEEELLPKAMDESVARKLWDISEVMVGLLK
UniProt Q13530, sequence (Q13530 whole entry, looked up): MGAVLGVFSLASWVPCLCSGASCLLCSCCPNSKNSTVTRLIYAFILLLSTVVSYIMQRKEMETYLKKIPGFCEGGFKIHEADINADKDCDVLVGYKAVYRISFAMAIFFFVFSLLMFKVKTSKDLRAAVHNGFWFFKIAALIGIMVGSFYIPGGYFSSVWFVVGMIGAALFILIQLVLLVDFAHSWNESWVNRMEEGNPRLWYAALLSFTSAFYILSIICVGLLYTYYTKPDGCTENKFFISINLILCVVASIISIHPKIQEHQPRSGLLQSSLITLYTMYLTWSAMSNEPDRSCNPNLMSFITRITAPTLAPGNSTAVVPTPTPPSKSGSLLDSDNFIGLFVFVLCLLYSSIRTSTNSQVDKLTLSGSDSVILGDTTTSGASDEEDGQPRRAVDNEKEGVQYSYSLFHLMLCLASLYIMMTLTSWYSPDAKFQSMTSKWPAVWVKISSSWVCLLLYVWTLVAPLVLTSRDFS
UniProt Q02094, sequence (Q02094 whole entry, looked up): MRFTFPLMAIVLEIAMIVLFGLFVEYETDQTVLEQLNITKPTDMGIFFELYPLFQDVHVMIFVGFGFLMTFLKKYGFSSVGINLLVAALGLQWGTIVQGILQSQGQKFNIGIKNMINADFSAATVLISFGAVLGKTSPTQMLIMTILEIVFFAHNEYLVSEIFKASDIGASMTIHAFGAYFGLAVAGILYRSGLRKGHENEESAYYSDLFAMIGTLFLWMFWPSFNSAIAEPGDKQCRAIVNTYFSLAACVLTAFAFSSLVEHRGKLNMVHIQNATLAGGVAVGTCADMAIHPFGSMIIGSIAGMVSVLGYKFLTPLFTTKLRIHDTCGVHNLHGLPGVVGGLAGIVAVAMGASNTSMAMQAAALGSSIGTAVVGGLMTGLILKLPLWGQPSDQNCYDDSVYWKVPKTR
UniProt P35250, sequence (P35250 whole entry, looked up): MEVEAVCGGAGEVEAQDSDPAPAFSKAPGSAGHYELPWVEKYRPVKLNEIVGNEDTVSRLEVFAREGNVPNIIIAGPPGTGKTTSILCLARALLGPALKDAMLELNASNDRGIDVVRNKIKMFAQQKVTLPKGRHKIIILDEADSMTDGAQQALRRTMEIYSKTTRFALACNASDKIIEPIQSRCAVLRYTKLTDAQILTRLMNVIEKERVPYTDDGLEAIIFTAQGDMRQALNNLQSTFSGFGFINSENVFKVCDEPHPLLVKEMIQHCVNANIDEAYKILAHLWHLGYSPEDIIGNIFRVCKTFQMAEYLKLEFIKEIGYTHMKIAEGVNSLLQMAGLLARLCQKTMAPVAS
UniProt P40937, sequence (P40937 whole entry, looked up): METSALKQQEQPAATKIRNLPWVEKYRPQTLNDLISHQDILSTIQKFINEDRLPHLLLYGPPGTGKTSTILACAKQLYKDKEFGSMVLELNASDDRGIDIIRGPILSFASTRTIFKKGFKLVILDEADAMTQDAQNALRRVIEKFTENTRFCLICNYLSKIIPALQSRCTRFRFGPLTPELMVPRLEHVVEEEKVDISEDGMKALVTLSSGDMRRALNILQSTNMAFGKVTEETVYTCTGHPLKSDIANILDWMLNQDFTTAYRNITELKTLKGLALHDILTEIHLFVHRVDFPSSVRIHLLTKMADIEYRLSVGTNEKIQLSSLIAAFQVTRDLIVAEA

log2 fold change, inactive:
SERPINI1 (UniProt Q99574) 0.031
SASS6 (UniProt Q6UVJ0) -0.021
RPS6KB1 (UniProt P23443) 0.028
SAMHD1 (UniProt Q9Y3Z3) 0.013
S100A11 (UniProt P31949) -0.025
RTN4IP1 (UniProt Q8WWV3) 0.011
RIOK3 (UniProt O14730) 0.016
RAB6D (UniProt Q53S08) 0.003
RHAG (UniProt Q02094) 0.081
RIPK1 (UniProt Q13546) 0
RMC1 (UniProt Q96DM3) 0.006
RAB21 (UniProt Q9UL25) 0.045
RABEPK (UniProt Q7Z6M1) 0.014
SCO1 (UniProt O75880) 0.006
RINT1 (UniProt Q6NUQ1) 0.074
RDH14 (UniProt Q9HBH5) 0.018
RPL31 (UniProt P62899) 0.026
RAF1 isoform 2 (UniProt P04049) -0.058
RDX (UniProt P35241) 0.006
RPS4X (UniProt P62701) 0.03
RIC1 (UniProt Q4ADV7) 0.022
RRM1 (UniProt P23921) 0.021
RNF123 (UniProt Q5XPI4) -0.019
RNF181 (UniProt Q9P0P0) -0.014
RNF213, A0A0A0MTC1 0.025
RNF168 (UniProt Q8IYW5) 0.008
SAR1B (UniProt Q9Y6B6) 0.041
RFC2 (UniProt P35250) -0.013
SBF1 isoform 4 (UniProt O95248) -0.002
SERINC3 (UniProt Q13530) 0.018
RPS29 (UniProt P62273) 0.046
RPS26P11 (UniProt Q5JNZ5) 0.001
RFC5 (UniProt P40937) 0.019
